Consider 40 sequences from the OligoGym collection.
Further: reference of the scale not given here.

The target in one experiment is GTF2H5. Nature of the experiment: pooled miR-30 sensor sort-seq; sequence = guide strand. The settings on record: shRNA.
The sequence TTCTGCTATTACAAAGACGTGA came in with a sensor-assay potency score (higher = more potent) of -0.0161.
TTGAATGATGAACTTCTTCCCC registered a sensor-assay potency score (higher = more potent) of -0.395.
Still for that read-out and setting: the figure for TCTGCTATTACAAAGACGTGAG is 0.353; for ATCAATGTCTTGAATGATGAAC it is -1.38; for TAATTCACCCACTCGCTCCTGG it is 0.481.

For the next experiment, the target named is GUCY2F. The description is as above. The settings on record: shRNA.
In the case of TTATAAAGTAAGCAAATCCATT, the sensor-assay potency score (higher = more potent) is -1.1.
In the case of TAATCTGGAAGCTTACACTGGC, the sensor-assay potency score (higher = more potent) turned out to be 0.71.
Same read-out and setting: as for TGAAGAATTGTAACAGTGCTGA, the figure is -0.218; as for TTTCACATCTTGATTTGTCAGT, -0.489.
Still for that read-out and setting: as for TTGGTCGTTGTTCTGCAGCCTC, the figure is -0.834.
TTGAATTGTAGATGGTTCCAAA showed a sensor-assay potency score (higher = more potent) of -0.33.
Same read-out and setting: the figure for TAAATTGAATTGTAGATGGTTC is -0.461; for TAATGGTCAACACTGCATCATA it is -1.31.
Consider TTGAAGAATTGTAACAGTGCTG, for which the sensor-assay potency score (higher = more potent) was 0.627.
The sequence TAGATGGTTCCAAACAACGGTG gave a sensor-assay potency score (higher = more potent) of -1.15.
TTCCATTTCCATTTGAATCTGT registered a sensor-assay potency score (higher = more potent) of 0.512.
TAATATTGGTCTTCTTCCCTTT yielded a sensor-assay potency score (higher = more potent) of -0.067.

A further experiment has as its target GYG1. The description is as above. The settings on record: shRNA.
As for TACTGTGTAAGCGACCAGCAGT, the sensor-assay potency score (higher = more potent) is -0.399.
On the same count and under the same terms, the figure for TTGAAGCAGAGGTAAAACGTTG is -0.811; for TAACCATCAGAGAACACACTGC it is 0.344.
The same measure, in the same setting: as for TTACTGTACACAGAAAACTGGT, the figure is -0.292; as for TTGCTCAGAAGCAAGATGCAAC, -0.936.
Same read-out and setting: the figure for TTAATATCTTGAGTTTCCCTTA is -0.312; for TTTAAGAACTGATACAGCCATC it is -1.1; for TTTAATGAAAACCTCTAGCAAC it is -1.05.
As for TTACATATGAGCAGGTGTCTTT, the sensor-assay potency score (higher = more potent) is -0.417.
Still for that read-out and setting: the figure for TAACAGACTTTTCTCAACCCAG is -0.49; for TCTAGCAACTGTAACAGACTTT it is -0.0429; for TACAGAACTGAACAAAAGCATT it is -1.48.

The target of the next experiment is H2AFZ. The experiment is described as above. The settings on record: shRNA.
With TAAACTTCCAACTTGCTCAAAT, the sensor-assay potency score (higher = more potent) was -0.831.
Same read-out and setting: as for TTTAGGTGTCGATGAATACGGC, the figure is -0.619; as for TAGCAAGTTGCAAGTGACGAGG, -0.877; as for TTAAACTTCCAACTTGCTCAAA, -1.
Still for that read-out and setting: as for TAGATTTTAGGTGTCGATGAAT, the figure is -1.16; as for TTAGGTGTCGATGAATACGGCC, -0.494; as for TTTGTCTTGGCCTTTCCGGAGT, -0.897.
Turning to TTTACCTTTAAGTCTTTTGATG, the sensor-assay potency score (higher = more potent) was -0.972.
Sequence TTTGAAGCCACAGTAACACTTA returned a sensor-assay potency score (higher = more potent) of 0.62.
Sequence ATAATGTCTGTACAAAACCAAA yielded a sensor-assay potency score (higher = more potent) of -1.91.
Sequence TTGAACTTATCCACCAGAGTGG gave a sensor-assay potency score (higher = more potent) of -0.27.
